Records with an inconclusive call do not appear. The source made the active and inactive calls. Unless noted, calls follow the shape of the dose curve; as a rule, active = well fitted curve in the direction sought with a large enough effect in the repeat runs; inconclusive = weak or mixed curves; inactive = no such curve, though single readings can be large; an effect the other way counts as inactive or inconclusive.
What was measured:
[1] = qHTS assay to identify aromatase inhibitors - cell viability counter screen (AID 743084);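 also: cells stimulated with testosterone during compound exposure; nearly all actives have a fitted effect of over 55% in size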
[2] = molecular target: Aryl hydrocarbon receptor (Homo sapiens) (UniProt P35869); assay: qHTS assay to identify small molecule that activate the aryl hydrocarbon receptor (AhR) signaling pathway (AID 743085); also: nearly all actives have a fitted effect of over 15% in size; also: potency is read from the fitted curve at half-maximal effect;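 as to activation: HG2L7.5c1 human HepG2 liver cells with stably integrated DRE-driven firefly reporter; series mostly up to about 70 µM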
In short: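 Reporter assay in engineered HepG2 line HG2L7.5c1, whose plasmid carries twenty dioxin responsive elements upstream of firefly luciferase. Treatment lasted 24 h at 37C; ONE-Glo luminescence gauged induction.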

[3] = qHTS assay to identify small molecule that activate the aryl hydrocarbon receptor (AhR) signaling pathway - cell viability counter screen (AID 743086);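 also: HepG2 liver cells carrying the AhR DRE luciferase reporter; series mostly up to about 70 µM; nearly all actives have a fitted effect of over 45% in size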
In short: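 HepG2-AhR-luc (HG2L7.5c1) cells, 4000/well, were preincubated 5 h at 37C, exposed to compound in qHTS format for 24 hr at 37C, then given CellTiter-Fluor for 30 min; viability was read as fluorescence in the reporter wells.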

[4] = molecular target: Peroxisome proliferator-activated receptor gamma (Homo sapiens) (UniProt P37231); assay: qHTS assay to identify small molecule agonists of the peroxisome proliferator-activated receptor gamma (PPARg) signaling pathway (AID 743094; active = well fitted activation curve with a large enough effect in the signal ratio in the repeat runs, not every such curve was filed as active; the % refers to the signal ratio)
In short: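 HEK293H PPARg-bla cells, 5 h settle at 37C/5% CO2; compound (DMSO) 17 h, 37C; B/G FRET substrate 1 h RT; fluorescence intensity read-out. qHTS format.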

[5] = molecular target: Peroxisome proliferator-activated receptor gamma (Homo sapiens) (UniProt P37231); assay: qHTS assay to identify small molecule antagonists of the peroxisome proliferator-activated receptor gamma (PPARg) signaling pathway (AID 743191; calls by dose curve; also: series mostly up to about 63 µM; nearly all actives have a fitted effect of over 30% in size)
In short: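 GeneBLAzer PPARg UAS-bla HEK293H cells carrying a UAS-driven beta-lactamase reporter were plated at 3000 cells/well, preincubated 5 h at 37C, then given compound for 17 h at 37C; LiveBLAzer B/G FRET substrate was read after 1 h at room temperature.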

[6] = qHTS assay to identify small molecule antagonists of the peroxisome proliferator-activated receptor gamma (PPARg) signaling pathway - cell viability counter screen (AID 743194); also: nearly all actives have a fitted effect of over 55% in size
In short: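 PPARg-UAS-bla HEK293H cells were plated, rested 5 h at 37 C, then treated with compounds plus rosiglitazone (50 nM final) for 17 h at 37 C; viability was then read by CellTiter-Glo luminescence after 30 min at room temperature.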

[7] = qHTS assay for small molecule agonists of the antioxidant response element (ARE) signaling pathway (AID 743202; active = well fitted activation curve with a large enough effect in the signal ratio in the repeat runs, not every such curve was filed as active; the % refers to the signal ratio; also: potency is read from the fitted curve at half-maximal effect)
In short: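 Steps: seed ARE-bla HepG2 cells (2,000/well); incubate 5 h at 37 C; add compounds by pin tool; incubate 16 h at 37 C; add FRET substrate; read fluorescence after 2 h at RT.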

[8] = qHTS assay for small molecule activators of the heat shock response signaling pathway - cell viability counter screen (AID 743209); also: nearly all actives have a fitted effect of over 50% in size
In short: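 HSE-bla HeLa; 1500 cells/well; overnight 37 C, 5% CO2; compound 5 h 37 C; LiveBLAzer B/G substrate 2.5 h RT; CellTiter-Glo 30 min RT; luminescence.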

[9] = qHTS assay for small molecule activators of the heat shock response signaling pathway (AID 743210; active = well fitted activation curve with a large enough effect in the signal ratio in the repeat runs, with a control signal flat, not every such curve was filed as active; the % refers to the signal ratio;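 also: HeLa cells with beta-lactamase reporter driven by heat shock elements; series mostly up to about 63 µM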)
In short: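 Activation of heat shock element-controlled beta-lactamase expression is measured in HeLa cells by LiveBLAzer FRET fluorescence, with compound exposure lasting 5 h at 37 C and substrate loading 2.5 h at room temperature.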

[10] = qHTS assay to identify small molecule agonists of the peroxisome proliferator-activated receptor delta (PPARd) signaling pathway - cell viability counter screen (AID 743211); also: nearly all actives have a fitted effect of over 55% in size
In short: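 Multiplexed format: after the 2 h room-temperature LiveBLAzer B/G FRET step, CellTiter-Glo was added to the same wells. Luminescence after 30 min gave cell viability; compound exposure was 17 h at 37C.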

[11] = molecular target: Peroxisome proliferator-activated receptor delta (Homo sapiens) (UniProt Q03181); assay: qHTS assay to identify small molecule agonists of the peroxisome proliferator-activated receptor delta (PPARd) signaling pathway (AID 743212; calls by dose curve)
In short: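 Cells expressing a UAS-driven beta-lactamase reporter (PPARd-bla HEK293H) were given test compounds after a 5 h settle and kept at 37 C. Reporter activity was then measured as FRET fluorescence using LiveBLAzer B/G substrate.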

[12] = qHTS assay to identify small molecule antagonists of the peroxisome proliferator-activated receptor delta (PPARd) signaling pathway - cell viability counter screen (AID 743213); also: nearly all actives have a fitted effect of over 50% in size
In short: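 In this counter screen, HEK293H cells carrying a UAS-beta-lactamase reporter are co-treated with test compounds and 300 nM L165041 (final) for 17 h at 37 C; cell viability is quantified by CellTiter-Glo luminescence.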

[13] = qHTS assay to identify small molecule agonists of the farnesoid-X-receptor (FXR) signaling pathway - cell viability counter screen (AID 743218); also: nearly all actives have a fitted effect of over 45% in size
In short: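 Luminescence from CellTiter-Glo, read after 30 min at RT, reports viability of GeneBLAzer FXR-UAS-bla HEK 293T cells treated 16 h with compounds in the wells used for the beta-lactamase reporter.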

[14] = qHTS assay to identify small molecule antagonists of the farnesoid-X-receptor (FXR) signaling pathway - cell viability counter screen (AID 743221; active = well fitted cell-killing curve with a large enough effect in the repeat runs, not every such curve was filed as active; also: nearly all actives have a fitted effect of over 50% in size)
In short: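 CellTiter-Glo, 30 min RT, luminescence; same wells as the LiveBLAzer FRET read. Cells: FXR-UAS-bla HEK 293T. Treatment: compound with chenodeoxycholic acid 50 uM final, 16 h at 37 C.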

[15] = qHTS assay for small molecule agonists of the antioxidant response element (ARE) signaling pathway - cell viability counter screen (AID 743203; calls by dose curve; also: nearly all actives have a fitted effect of over 55% in size)
In short: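 Luminescence read-out (CellTiter-Glo, 30 min at room temperature) measured cell viability in the same wells as the ARE beta-lactamase reporter. HepG2 ARE-bla cells were treated with compounds for 16 hrs at 37C/5% CO2.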

[16] = molecular target: Peroxisome proliferator-activated receptor delta (Homo sapiens) (UniProt Q03181); assay: qHTS assay to identify small molecule antagonists of the peroxisome proliferator-activated receptor delta (PPARd) signaling pathway (AID 743215; active = well fitted inhibition curve with a large enough effect in the signal ratio in the repeat runs, not every such curve was filed as active; the % refers to the signal ratio;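 also: cells stimulated with agonist L165041 at 300 nM final during compound exposure; series mostly up to about 62 µM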)
In short: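 HEK293H GeneBLAzer PPARd UAS-bla reporter cells; cpd + L165041 300 nM final, 17 h 37 C; LiveBLAzer B/G FRET substrate 2 h RT; fluorescence intensity read-out. Antagonist mode.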

[17] = molecular target: Bile acid receptor (Homo sapiens) (UniProt Q96RI1); assay: qHTS assay to identify small molecule antagonists of the farnesoid-X-receptor (FXR) signaling pathway (AID 743217; active = well fitted inhibition curve with a large enough effect in the signal ratio in the repeat runs, not every such curve was filed as active; the % refers to the signal ratio)
In short: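 Read-out: beta-lactamase FRET fluorescence (LiveBLAzer B/G substrate, 2 h, room temperature) in GeneBLAzer FXR-UAS-bla HEK 293T cells. Compounds were co-dosed with 50 uM chenodeoxycholic acid (final) and incubated 16 h at 37 °C.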

[18] = molecular target: Bile acid receptor (Homo sapiens) (UniProt Q96RI1); assay: qHTS assay to identify small molecule agonists of the farnesoid-X-receptor (FXR) signaling pathway (AID 743220; active = well fitted activation curve with a large enough effect in the signal ratio in the repeat runs, not every such curve was filed as active; the % refers to the signal ratio)
In short: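 FXR-UAS-bla HEK 293T cells carrying a UAS-driven beta-lactamase reporter were plated for 5 h at 37C/5% CO2, then exposed to DMSO-dissolved Tox21 10K compounds for 16 h at 37C. A LiveBLAzer B/G FRET substrate was loaded for 2 h at room temperature before fluorescence reading.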

[19] = molecular target: Vitamin D3 receptor (Homo sapiens) (UniProt P11473); assay: qHTS assay to identify small molecule agonists of the vitamin D receptor (VDR) signaling pathway (AID 743222; calls by dose curve)
In short: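 Beta-lactamase reporter readout (LiveBLAzer B/G FRET, 2 h RT) in VDR-bla cells after 16 h compound treatment at 37C, 5% CO2; cells pre-incubated 4 h before pin transfer of DMSO solutions.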

[20] = molecular target: Vitamin D3 receptor (Homo sapiens) (UniProt P11473); assay: qHTS assay to identify small molecule antagonists of the vitamin D receptor (VDR) signaling pathway (AID 743223; active = well fitted inhibition curve with a large enough effect in the signal ratio in the repeat runs, not every such curve was filed as active; the % refers to the signal ratio)
In short: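 After VDR-bla cells are plated and left 4 h at 37C, DMSO-dissolved compounds and 3 nM (final) calcitriol agonist are added. Incubation continues 16 h at 37C; FRET beta-lactamase substrate then develops 2 h at room temperature.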
% is scaled to controls: 0 for no effect and ±100 for the full control effect.

Chain of Peroxisome proliferator-activated receptor delta (Homo sapiens) (Q03181 whole entry, looked up): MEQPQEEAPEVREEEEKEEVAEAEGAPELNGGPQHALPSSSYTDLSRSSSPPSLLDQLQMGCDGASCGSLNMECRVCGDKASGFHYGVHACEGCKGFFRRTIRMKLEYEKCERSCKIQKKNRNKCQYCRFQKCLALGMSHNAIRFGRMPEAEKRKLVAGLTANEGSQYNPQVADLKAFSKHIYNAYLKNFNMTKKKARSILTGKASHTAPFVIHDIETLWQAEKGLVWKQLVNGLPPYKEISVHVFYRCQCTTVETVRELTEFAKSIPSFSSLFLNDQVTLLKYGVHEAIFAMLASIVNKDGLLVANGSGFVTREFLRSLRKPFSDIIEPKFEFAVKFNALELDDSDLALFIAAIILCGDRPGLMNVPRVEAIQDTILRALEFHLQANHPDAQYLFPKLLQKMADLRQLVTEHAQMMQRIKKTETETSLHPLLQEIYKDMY
Chain of Aryl hydrocarbon receptor (Homo sapiens) (P35869 whole entry, looked up): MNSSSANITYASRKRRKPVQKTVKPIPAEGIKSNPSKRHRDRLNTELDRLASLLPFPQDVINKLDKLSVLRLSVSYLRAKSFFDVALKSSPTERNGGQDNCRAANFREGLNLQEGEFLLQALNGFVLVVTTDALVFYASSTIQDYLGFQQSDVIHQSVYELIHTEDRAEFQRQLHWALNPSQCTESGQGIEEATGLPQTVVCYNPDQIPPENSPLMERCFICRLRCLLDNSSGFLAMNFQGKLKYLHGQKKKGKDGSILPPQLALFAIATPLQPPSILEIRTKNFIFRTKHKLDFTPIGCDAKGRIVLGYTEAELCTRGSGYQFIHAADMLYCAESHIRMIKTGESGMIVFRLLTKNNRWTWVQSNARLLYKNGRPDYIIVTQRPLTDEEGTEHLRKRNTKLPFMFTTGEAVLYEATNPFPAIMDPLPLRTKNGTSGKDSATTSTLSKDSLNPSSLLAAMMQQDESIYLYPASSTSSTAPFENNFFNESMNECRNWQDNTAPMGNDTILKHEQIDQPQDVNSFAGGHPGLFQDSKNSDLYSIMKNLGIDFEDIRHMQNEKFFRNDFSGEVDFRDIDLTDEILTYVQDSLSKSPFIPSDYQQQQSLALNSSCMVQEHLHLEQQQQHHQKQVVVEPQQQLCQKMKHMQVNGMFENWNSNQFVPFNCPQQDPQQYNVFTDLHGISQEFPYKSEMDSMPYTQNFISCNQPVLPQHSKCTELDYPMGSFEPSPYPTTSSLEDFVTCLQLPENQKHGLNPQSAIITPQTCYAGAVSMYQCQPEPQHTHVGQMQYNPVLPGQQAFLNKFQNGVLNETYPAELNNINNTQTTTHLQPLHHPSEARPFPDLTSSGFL
Chain of Bile acid receptor (Homo sapiens) (Q96RI1 whole entry, looked up): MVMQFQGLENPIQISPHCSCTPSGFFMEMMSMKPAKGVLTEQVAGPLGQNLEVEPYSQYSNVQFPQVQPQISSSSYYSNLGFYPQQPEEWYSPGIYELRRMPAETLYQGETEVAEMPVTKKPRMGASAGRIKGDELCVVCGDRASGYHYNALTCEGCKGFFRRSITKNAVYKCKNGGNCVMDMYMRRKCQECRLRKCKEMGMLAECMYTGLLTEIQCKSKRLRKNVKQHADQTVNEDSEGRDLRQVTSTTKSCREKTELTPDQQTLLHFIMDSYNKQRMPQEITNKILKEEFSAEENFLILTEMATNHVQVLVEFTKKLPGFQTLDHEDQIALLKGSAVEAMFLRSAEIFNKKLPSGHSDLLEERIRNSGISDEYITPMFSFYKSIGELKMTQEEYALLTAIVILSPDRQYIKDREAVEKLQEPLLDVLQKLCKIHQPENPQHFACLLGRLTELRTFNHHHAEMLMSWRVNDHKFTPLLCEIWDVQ
Chain of Vitamin D3 receptor (Homo sapiens) (P11473 whole entry, looked up): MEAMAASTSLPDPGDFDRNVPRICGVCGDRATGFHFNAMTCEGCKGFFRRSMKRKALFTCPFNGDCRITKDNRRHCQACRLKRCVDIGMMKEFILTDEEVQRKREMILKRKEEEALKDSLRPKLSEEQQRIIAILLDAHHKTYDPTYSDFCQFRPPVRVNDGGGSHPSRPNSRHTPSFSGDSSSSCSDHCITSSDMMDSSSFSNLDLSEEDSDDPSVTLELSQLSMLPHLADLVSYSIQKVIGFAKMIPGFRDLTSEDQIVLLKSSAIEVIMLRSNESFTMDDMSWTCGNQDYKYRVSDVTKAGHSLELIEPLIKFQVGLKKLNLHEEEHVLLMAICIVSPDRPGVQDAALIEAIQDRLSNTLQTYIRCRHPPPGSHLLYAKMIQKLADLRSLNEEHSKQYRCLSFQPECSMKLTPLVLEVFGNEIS
Chain of Peroxisome proliferator-activated receptor gamma (Homo sapiens) (P37231 whole entry, looked up): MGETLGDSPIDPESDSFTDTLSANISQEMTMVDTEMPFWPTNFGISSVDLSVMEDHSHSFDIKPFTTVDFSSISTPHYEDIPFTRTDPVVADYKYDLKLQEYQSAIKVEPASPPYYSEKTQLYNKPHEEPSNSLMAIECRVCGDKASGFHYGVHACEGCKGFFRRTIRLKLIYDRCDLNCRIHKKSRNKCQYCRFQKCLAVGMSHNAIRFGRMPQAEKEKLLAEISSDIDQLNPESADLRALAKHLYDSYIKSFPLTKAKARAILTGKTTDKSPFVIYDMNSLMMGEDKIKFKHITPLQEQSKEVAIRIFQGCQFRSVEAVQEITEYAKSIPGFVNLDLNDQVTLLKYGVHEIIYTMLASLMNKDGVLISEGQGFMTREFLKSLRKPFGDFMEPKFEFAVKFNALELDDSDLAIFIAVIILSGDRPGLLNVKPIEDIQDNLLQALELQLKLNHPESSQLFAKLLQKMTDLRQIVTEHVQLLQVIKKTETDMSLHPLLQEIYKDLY

CC(=O)/C(C)=C/C1C(C)=CCCC1(C)C (stereo not drawn)
inactive: Potency [1] | Potency [2] | Potency [3] | Potency [4] | Potency [5] | Potency [6] | Potency [7] | Potency [8] | outcome [9] | Potency [10] | outcome [11] | Potency [12] | Potency [13] | Potency [14]

CC(=O)NCCCS(=O)(=O)O
active: Potency [7] 26.5 µM
inactive: Potency [1] | Potency [2] | Potency [3] | Potency [4] | Potency [5] | Potency [6] | Potency [15] | Potency [8] | outcome [9] | Potency [10] | outcome [11] | Potency [12] | outcome [16] | outcome [17] | Potency [13] | outcome [18] | Potency [14]

SC1CCCC1
inactive: Potency [1] | Potency [2] | Potency [3] | Potency [4] | Potency [5] | Potency [6] | Potency [7] | Potency [8] | outcome [9] | Potency [10] | Potency [12] | Potency [13] | Potency [14]

O=C(O)C1CCC(C(=O)O)CC1 (stereo not drawn)
inactive: Potency [1] | Potency [2] | Potency [3] | Potency [4] | Potency [5] | Potency [6] | Potency [7] | Potency [15] | Potency [8] | outcome [9] | Potency [12] | Potency [13] | outcome [18] | outcome [19]

C1=Cc2ccccc2C1
active: Potency [2] 27.3 µM
inactive: Potency [1] | Potency [3] | Potency [4] | Potency [5] | Potency [6] | Potency [7] | Potency [8] | outcome [9] | Potency [10] | outcome [11] | Potency [12] | outcome [16] | Potency [13] | Potency [14] | outcome [19] | Potency [20]

CC(CN)CCCN (stereo not drawn)
inactive: Potency [1] | Potency [2] | Potency [3] | Potency [4] | Potency [5] | Potency [6] | Potency [7] | Potency [15] | Potency [8] | outcome [9] | Potency [10] | Potency [12] | Potency [13] | Potency [14]

CCCCCCCCCCCCCCCBr
inactive: Potency [1] | Potency [2] | Potency [3] | Potency [4] | Potency [5] | Potency [6] | Potency [7] | Potency [15] | Potency [8] | outcome [9] | outcome [11] | Potency [12] | outcome [17] | Potency [13] | outcome [18] | Potency [14] | outcome [19]

CC(=O)c1c(C)c([N+](=O)[O-])c(C(C)(C)C)c([N+](=O)[O-])c1C
inactive: Potency [1] | Potency [2] | Potency [3] | Potency [4] | Potency [5] | Potency [6] | Potency [7] | Potency [15] | Potency [8] | outcome [9] | outcome [11] | Potency [12] | outcome [16] | Potency [13] | outcome [18] | Potency [14] | outcome [19]

CCCCCCCCC(CO)CCCCCC (stereo not drawn)
inactive: Potency [1] | Potency [2] | Potency [3] | Potency [4] | Potency [5] | Potency [6] | Potency [7] | Potency [15] | Potency [8] | outcome [9] | Potency [10] | Potency [12] | outcome [17] | Potency [13] | outcome [18] | Potency [14] | outcome [19] | Potency [20]

CC(=O)OCCc1ccccc1
inactive: Potency [1] | Potency [2] | Potency [3] | Potency [4] | Potency [5] | Potency [6] | Potency [7] | Potency [15] | Potency [8] | outcome [9] | outcome [11] | Potency [13] | Potency [14] | outcome [19] | Potency [20]

CCCCCCCCCCCCCCCCCBr
inactive: Potency [1] | Potency [2] | Potency [3] | Potency [4] | Potency [5] | Potency [6] | Potency [7] | Potency [15] | Potency [8] | Potency [10] | outcome [17] | Potency [13] | outcome [18] | Potency [14]

C=C(C)C(=O)OCCOc1ccccc1
inactive: Potency [1] | Potency [2] | Potency [3] | Potency [4] | Potency [5] | Potency [6] | Potency [7] | Potency [15] | Potency [8] | Potency [10] | outcome [11] | Potency [12] | outcome [16] | Potency [13] | Potency [14] | outcome [19] | Potency [20]

Cc1ccc(C)o1
inactive: Potency [1] | Potency [2] | Potency [3] | Potency [4] | Potency [5] | Potency [6] | Potency [7] | Potency [15] | Potency [8] | outcome [9] | Potency [12] | outcome [16] | outcome [17] | Potency [13] | outcome [18] | Potency [14] | outcome [19] | Potency [20]

CC(C)(C)C1CCCCC1O (stereo not drawn)
inactive: Potency [1] | Potency [2] | Potency [3] | Potency [4] | Potency [5] | Potency [6] | Potency [7] | Potency [15] | Potency [8] | outcome [9] | Potency [10] | outcome [11] | outcome [16] | outcome [17] | Potency [13] | outcome [18] | Potency [14] | outcome [19] | Potency [20]

C=C(C)C(=O)OC(C)C
inactive: Potency [1] | Potency [2] | Potency [3] | Potency [4] | Potency [5] | Potency [6] | Potency [7] | Potency [15] | Potency [8] | Potency [12] | Potency [14] | outcome [19] | Potency [20]

CCN(CCO)CCCC(C)Nc1ccnc2cc(Cl)ccc12 (stereo not drawn)
inactive: Potency [1] | Potency [2] | Potency [3] | Potency [4] | ratio activity, negative = inhibition [5] -5.98% [at 5.95 µM] | activity change, negative = cytotoxicity [6] 0.825% [at 5.95 µM] | activation [7] -5.09% [at 8.36 µM] | viability change, negative = cytotoxic [15] -9.02% [at 8.36 µM] | activity change, negative = cytotoxicity [8] -18.6% [at 5.95 µM] | activation [9] -0.125% [at 5.95 µM] | activity change, negative = cytotoxicity [10] 9.74% [at 5.95 µM] | viability change, negative = cytotoxic [13] -0.758% [at 5.95 µM] | activity change, negative = cytotoxicity [14] 10.2% [at 5.95 µM] | activation [19] 9.25% [at 6.01 µM] | activity change, negative = inhibition [20] -3.93% [at 6.95 µM]

From PubChem BioAssay (Tox21)
